Data taken from PubChem BioAssay (NCATS).
Where “and” joins values, the source holds several entries; their conditions need not be identical. Equal values may be shown once. Results filed as inconclusive are left out. Where a call stands in place of a potency, no number is given. The source holds several records for some structures; these can differ, active in one and inactive in another. Calls of active or inactive are those of the source. The call rests on the fitted dose curve; in most records, active means well fitted inhibition curve with a large enough effect; inconclusive means small, poorly fitted or top-dose-only effect; inactive means flat fitted curve, though single readings scatter.

Key:
[1] = system: CRL-7250; experiment: Cytotoxic Profiling of Annotated Libraries Using Quantitative High-Throughput Screening (AID 1296008); conditions: Five cell lines viability, CellTiter-Glo ATP luminescence, 48-72 h; max response: stronger effect = lower value
Outline: (§1)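 Compounds were pin-transferred onto cells and incubated 48 or 72 hr at 37 degree Celsius, 95% humidity. CellTiter-Glo was added, plates sat 10 min at room temperature, then ATP-coupled luminescence was imaged as the viability read-out.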

[2] = system: HEK293; experiment: as above; conditions: Five cell lines viability, CellTiter-Glo ATP luminescence, 48-72 h; max response: stronger effect = lower value
Outline: as §1

[3] = system: HaCat; experiment: as above; conditions: Five cell lines viability, CellTiter-Glo ATP luminescence, 48-72 h; max response: stronger effect = lower value
Outline: as §1

[4] = system: KB-3-1; experiment: as above; conditions: Five cell lines viability, CellTiter-Glo ATP luminescence, 48-72 h; max response: stronger effect = lower value
Outline: as §1

[5] = system: NIH3T3; experiment: as above; conditions: Five cell lines viability, CellTiter-Glo ATP luminescence, 48-72 h; max response: stronger effect = lower value
Outline: as §1

[6] = system: HACAT; experiment: qHTS assay to identify novel small-molecules to repurpose for Merkel cell carcinoma treatment (AID 1296009); conditions: MCC and control cell lines, CellTiter-Glo viability, 72 h; at 44.8 µM (top of the series) unless noted
Outline: (§2)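 qHTS format: cells treated with library compounds in DMSO across 8 (NPC) or 11 (MIPE) concentrations. Readout after 72 hr at 37 degree celsius was CellTiter-Glo luminescence.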

[7] = system: MCC-13; experiment: as above; conditions: MCC and control cell lines, CellTiter-Glo viability, 72 h; series mostly up to 46 µM
Outline: as §2

[8] = system: MCC-26; experiment: as above; conditions: MCC and control cell lines, CellTiter-Glo viability, 72 h; series mostly up to 46 µM
Outline: as §2

[9] = system: MKL-1; experiment: as above; conditions: MCC and control cell lines, CellTiter-Glo viability, 72 h; series mostly up to 46 µM
Outline: as §2

[10] = system: HEK293T; experiment: as above; conditions: MCC and control cell lines, CellTiter-Glo viability, 72 h; at 44.8 µM (top of the series) unless noted
Outline: as §2
Further: nearly all actives have a fitted effect of over 60% in size.
Potency means the concentration at half of the fitted maximal effect.

SMILES	max response [1]	outcome [1]	Potency [2]	max response [2]	Potency [3]	max response [3]	outcome [3]	max response [4]	Potency [5]	max response [5]	outcome [5]	outcome [6]	Potency [7]	Potency [8]	Potency [9]	Potency [1]	Potency [4]	outcome [2]	outcome [4]	outcome [10]
CN(C)CCc1c[nH]c2ccc(C[C@H]3COC(=O)N3)cc12	-10.2% (inactive)	inactive	4.18 µM (active)	4.33% (inactive) and -3.7% (inactive)	14.8 µM (active)	4.23% (inactive)	inactive	7.3% (inactive) and 1.82% (inactive)	10.5 µM (active)	-0.145% (inactive)	inactive	inactive	inactive	inactive	inactive					
CC(C)Cn1cnc2c(N)nc3ccccc3c21	-12.7% (inactive)	inactive		-0.0078% (inactive)		-15.1% (inactive) and -54.5% (inactive)		-6.03% (inactive) and -18.1% (inactive)		-4.24% (inactive) and -9.09% (inactive)			inactive	inactive	inactive					
COc1cc([C@@H]2c3cc4c(cc3[C@H](O)[C@H]3COC(=O)[C@H]23)OCO4)cc(OC)c1OC	-103% (inactive)		0.0422 µM (active)	-87.1% (inactive)			inactive					inactive	94.4 nM (active) and 2.6 nM (active)		inactive	0.0299 µM (active)	32.6 nM (active) and 0.8 nM (active)			
CNS(=O)(=O)CCc1ccc2[nH]cc(C3CCN(C)CC3)c2c1	-7.4% (inactive) and 0.211% (inactive)	inactive		-3.79% (inactive) and -10.1% (inactive)		0.93% (inactive)	inactive	-19.4% (inactive) and 0.237% (inactive)		0.12% (inactive)	inactive	inactive	inactive	inactive	inactive			inactive	inactive	inactive
O=c1cc(O)c(Cl)c[nH]1	-3.23% (inactive)	inactive		3.54% (inactive) and 0.705% (inactive)		-15.6% (inactive)	inactive	2.19% (inactive)		2.08% (inactive)	inactive	inactive	inactive	inactive	inactive					
COc1cc2c(Nc3ccc(Br)cc3F)ncnc2cc1OCC1CCN(C)CC1		inactive	26.4 µM (active)	-4.93% (inactive)	7.31 µM (active)	0.174% (inactive)		-19.6% (inactive)	5.9 µM (active) and 5.17 µM (active)		inactive		23.5 µM (active) and inactive	inactive	inactive	18.7 µM (active)				
CC(C)(Sc1cc(C(C)(C)C)c(O)c(C(C)(C)C)c1)Sc1cc(C(C)(C)C)c(O)c(C(C)(C)C)c1	-4.36% (inactive)	inactive		2.23% (inactive)		0.994% (inactive)	inactive	-10.8% (inactive) and 4.75% (inactive)		1.18% (inactive)	inactive	inactive	inactive	inactive	inactive			inactive		inactive
CC1=NN(c2ccccc2)C(=O)C1	-10.4% (inactive) and -10.5% (inactive)	inactive		-7.12% (inactive) and -3.41% (inactive) and -4.46% (inactive)		-6.55% (inactive)	inactive	3.2% (inactive)		2.82% (inactive)	inactive	inactive	inactive	inactive	inactive				inactive	
Cn1c(=O)c2c(ncn2CC(O)CO)n(C)c1=O (stereo unspecified)	2.57% (inactive) and -3.36% (inactive)			-3.34% (inactive) and -13.7% (inactive)		2.18% (inactive)	inactive	3.89% (inactive)		2.82% (inactive) and -0.547% (inactive)		inactive	inactive	inactive	inactive				inactive	
CCn1cc(C(=O)O)c(=O)c2cc(F)c(N3CCN(C)CC3)cc21	-3.59% (inactive)	inactive				-4.37% (inactive)	inactive	2.67% (inactive) and -1.65% (inactive)		-2.14% (inactive)	inactive	inactive [at 17.4 µM]	inactive	inactive	inactive					inactive [at 17.4 µM]
CCn1cc(C(=O)O)c(=O)c2cc(F)c(N3CCNCC3)nc21	-4.45% (inactive) and -16.8% (inactive)			-5.1% (inactive)		-2.73% (inactive)	inactive	-1.65% (inactive) and 0.264% (inactive)			inactive	inactive	inactive	inactive	inactive			inactive		inactive
CCC(=O)O[C@]1(C(=O)SCF)[C@H](C)C[C@H]2[C@@H]3C[C@H](F)C4=CC(=O)C=C[C@]4(C)[C@@]3(F)[C@@H](O)C[C@@]21C		inactive		1.44% (inactive) and 1.99% (inactive)		0.77% (inactive)	inactive	26.7% (inactive)		1.81% (inactive) and -2.44% (inactive)		inactive	inactive	inactive	inactive				inactive	
CN(CCOc1ccc(CC2SC(=O)NC2=O)cc1)c1ccccn1 (stereo unspecified)	0.739% (inactive)			2.68% (inactive)			inactive	-1.01% (inactive) and -2.41% (inactive)		0.939% (inactive)		inactive	inactive	inactive	inactive			inactive		inactive
CNNCc1ccc(C(=O)NC(C)C)cc1		inactive		2.6% (inactive)		-9.48% (inactive)	inactive	-11.6% (inactive)		-4.42% (inactive)	inactive	inactive	inactive	inactive	inactive			inactive	inactive	inactive
CCCc1cc(C(N)=S)ccn1		inactive		-0.75% (inactive) and -9.47% (inactive)		0.608% (inactive)	inactive	-1.25% (inactive) and 6.29% (inactive)		-7.14% (inactive) and -4.81% (inactive)		inactive	inactive	inactive	inactive					
CC[C@H](NC(C)C)[C@H](O)c1ccc(O)c2[nH]c(=O)ccc12	0.158% (inactive) and -0.536% (inactive)					-10.6% (inactive)	inactive	8.39% (inactive)		2.87% (inactive) and -5.91% (inactive)		inactive	inactive	inactive	inactive			inactive		inactive
CC(C)OC(=O)C(C(=O)OC(C)C)=C1SC=CS1		inactive		-6.55% (inactive)		-22% (inactive)	inactive	13.9% (inactive)		0.152% (inactive)	inactive	inactive	inactive	inactive	inactive				inactive	
CS(=O)(=O)c1ccc([C@@H](O)[C@@H](CO)NC(=O)C(Cl)Cl)cc1	-2.94% (inactive)	inactive				4.09% (inactive)	inactive	-5.5% (inactive)		1.24% (inactive) and 2.73% (inactive)		inactive	inactive	inactive	inactive					
CO[C@@H]1[C@@H](OC(N)=O)[C@@H](O)[C@H](Oc2ccc3c(O)c(NC(=O)c4ccc(O)c(CC=C(C)C)c4)c(=O)oc3c2C)OC1(C)C	0.852% (inactive) and -24.9% (inactive)					0.197% (inactive)	inactive	-7.22% (inactive) and 9.2% (inactive)		-2.07% (inactive) and -24% (inactive)		inactive	inactive	inactive	inactive			inactive		inactive
Cc1cc(NS(=O)(=O)c2ccc(N)cc2)no1	-8.57% (inactive)	inactive					inactive	-10.1% (inactive)		-3.95% (inactive)	inactive	inactive	inactive	inactive	inactive				inactive	
Nc1nc(F)nc2c1ncn2[C@@H]1O[C@H](CO)[C@@H](O)[C@@H]1O	-19.1% (inactive)					-5.85% (inactive)							2.35 µM (active)	inactive and 2.09 µM (active)	16.8 µM (active)	0.332 µM (active)	820 nM (active) and 1.3 µM (active) and 1.18 µM (active)		inactive	
OC(Cn1cncn1)(Cn1cncn1)c1ccc(F)cc1F	2.49% (inactive) and -1.86% (inactive)			-0.0788% (inactive) and -5.53% (inactive)		-29.4% (inactive)	inactive	-2.5% (inactive) and 5.59% (inactive)		-0.561% (inactive) and -16.4% (inactive)		inactive	inactive	inactive	inactive					
Clc1ccccc1CN1CCc2sccc2C1	-20.6% (inactive)	inactive				-7.82% (inactive)		9.17% (inactive) and -6.26% (inactive)		1.51% (inactive) and 3.19% (inactive)			inactive	inactive	inactive					
O=C(O)c1cccnc1	0.94% (inactive)					-6.32% (inactive)		23.8% (inactive) and 4.59% (inactive)		-0.396% (inactive) and 0.818% (inactive)			inactive	inactive	inactive	16.6 µM (active)				
CNS(=O)(=O)Cc1ccc2[nH]cc(CCN(C)C)c2c1	-6.22% (inactive)	inactive					inactive	-7.88% (inactive) and 1.69% (inactive)		-1.5% (inactive)	inactive	inactive	inactive	inactive	inactive					inactive
CC1=CC(=O)c2ccccc2C1=O	3.35% (inactive)	inactive					inactive	1.53% (inactive)		-2.61% (inactive)	inactive	inactive	inactive	inactive	inactive				inactive	inactive
NC1(c2ccc(-c3nc4ccn5c(=O)[nH]nc5c4cc3-c3ccccc3)cc2)CCC1	-3.3% (inactive)		3.32 µM (active) and 2.37 µM (active) and 3.26 µM (active)		25.9 µM (active)	-15.1% (inactive)				-6.67% (inactive)			inactive	inactive	20.9 µM (active)		16.4 µM (active)			
